# Rin1 Abl inh – inhibitors of Rin1-Abl protein binding, primary screen, biochemical, TR-FRET; Tyrosine-protein kinase ABL1 (Homo sapiens) + Ras and Rab interactor 1 (Homo sapiens), …; AID 588664, 2011; inhibition, % at 7.35 µM; 360,000 compounds, 0.4% hits; in the data active = inhibition above about 5%, passing the limit was not always enough
# ATG4B inh – ATG4B protease inhibitors, primary screen, biochemical, fluorescence, uHTS; 340,000 compounds, 0.51% hits; inhibition, % at 8.33 µM; AID 504462, 2011; ATG4B cleavage of LC3-PLA2, NBD-HPC fluorescence, 1 h; Cysteine protease ATG4B (Homo sapiens), Q9Y4P1; in the data active = inhibition above about 40%
# Neddyl block – inhibitors of cullin neddylation, primary screen, biochemical, TR-FRET, uHTS, NAE and Ubc12; 360,000 compounds, 0.58% hits; NEDD8-conjugating enzyme Ubc12 (Homo sapiens) + NEDD8-activating enzyme E1 regulatory …; AID 651699, 2012; inhibition, % at 25 µM; in the data active = inhibition above about 36%
# Target sequence (P61081 whole entry, looked up): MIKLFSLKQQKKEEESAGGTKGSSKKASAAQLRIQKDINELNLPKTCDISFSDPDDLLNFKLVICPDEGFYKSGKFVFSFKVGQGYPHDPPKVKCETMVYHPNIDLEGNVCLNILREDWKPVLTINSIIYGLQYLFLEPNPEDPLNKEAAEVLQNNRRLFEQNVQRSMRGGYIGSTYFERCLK
# Target sequence (Q13564 whole entry, looked up): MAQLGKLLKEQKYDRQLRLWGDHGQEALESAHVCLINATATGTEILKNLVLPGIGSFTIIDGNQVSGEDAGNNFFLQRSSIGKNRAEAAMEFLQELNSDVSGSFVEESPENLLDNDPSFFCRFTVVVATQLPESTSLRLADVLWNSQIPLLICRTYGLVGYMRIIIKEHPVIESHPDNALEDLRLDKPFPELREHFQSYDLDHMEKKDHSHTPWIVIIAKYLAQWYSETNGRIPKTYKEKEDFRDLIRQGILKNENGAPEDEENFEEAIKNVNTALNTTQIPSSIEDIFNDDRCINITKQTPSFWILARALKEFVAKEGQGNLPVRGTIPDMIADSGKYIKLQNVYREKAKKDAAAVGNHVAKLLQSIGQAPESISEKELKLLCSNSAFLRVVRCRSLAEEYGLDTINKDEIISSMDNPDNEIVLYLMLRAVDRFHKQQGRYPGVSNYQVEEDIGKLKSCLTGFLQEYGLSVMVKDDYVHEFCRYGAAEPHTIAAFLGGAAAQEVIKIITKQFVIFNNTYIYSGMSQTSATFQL
# SUMO1-SIM PPI – modulators of SUMO1 protein-protein interactions, primary screen, biochemical, uHTS; Small ubiquitin-related modifier 1 (Homo sapiens), P63165; SUMO1 binding to a labelled peptide, TR-FRET, 1 h; inhibition, % at 20 µM; 360,000 compounds, 0.33% hits; AID 602429, 2012; in the data active = inhibition above about 37%
# PLA2 counter – PLA2 enzyme inhibition, counter-screen for ATG4B inhibitor project, biochemical, single concentration, uHTS hits; 1,600 compounds, 66% hits; purified PLA2, NBD-C6-HPC fluorescence, 45 min; shares compounds with ATG4B inh; inhibition, % at 8.33 µM; in the data active = inhibition above about 50%
# * marks the source's active call; other numbers are inactive results; nt = no result given. An excerpt weighted towards active compounds, which were near 1.7% of everything screened.
SMILES,Rin1 Abl inh,ATG4B inh,Neddyl block,SUMO1-SIM PPI,PLA2 counter
Cc1ccc(S(=O)(=O)/C(C#N)=C/c2c(N3CC(C)OC(C)C3)nc3c(C)cccn3c2=O)cc1 (centres undefined),-3,44*,-4,-9,51*
O=C(Cn1cc(C(F)(F)F)ccc1=O)Nc1ccc2c(c1)OCO2,2,nt,-5,1,nt
CC(=NNC(=O)C(C)SC(C)C(=O)NN=C(C)c1cccnc1)c1cccnc1 (centres undefined),-4,-7,-6,2,nt
O=C(CCSCc1cccc(Cl)c1)NCCC1=CCCCC1,-2,46*,7,-18,25
Cc1ccc(Oc2cc(NC(=O)CCCn3nc([N+](=O)[O-])cc3C)cc([N+](=O)[O-])c2)cc1,-3,67*,-34,-17,65*
COc1ccc(NC(=O)c2ccc(NC(=O)CSc3nc(N)cc(=O)[nH]3)cc2)cc1,2,-5,nt,-1,nt
Cc1nc2oc3ccccc3c(=O)c2cc1C(=O)O,0,-3,-19,5,nt
CCCOc1ccc(-c2nc(SCc3ccccc3)[nH]c(=O)c2C#N)cc1OC,5,52*,-60,11,85*
CCC(=O)N1CCN(c2nc(CC)nc3sc4c(c23)CCCC4)CC1,2,54*,-14,2,64*
COc1ccc(Br)cc1CNC(=O)CN1C(=O)C(c2ccccc2)Oc2cccnc21 (centres undefined),1,59*,-11,3,67*
Cc1ccc2cc3cc(C(=O)N4CC(C)CC(C)C4)oc3nc2c1 (centres undefined),-3,45*,-19,-24,57*
CCOc1ccccc1N1CCN(C2=C(NS(=O)(=O)c3cccs3)C(=O)c3ccccc3C2=O)CC1,-2,57*,-21,-9,65*
COc1ccc2c(c1OC)C(=O)N1c3ccccc3C(=O)N(c3ccccc3)C21 (centres undefined),-1,48*,0,-1,47
Nc1c(S(=O)(=O)O)cc(NC(=O)c2ccccc2)c2c1C(=O)c1ccccc1C2=O,-4,76*,-19,69*,68*
CCCCCOc1ccc(CSC(=N)N)cc1[N+](=O)[O-],-3,64*,-27,-13,61*
COCc1cccc(-c2csc(C(C)(NC(C)=O)c3ccccc3)n2)c1 (centres undefined),-1,nt,3,-2,nt
CCOC1=C2[C@@H](CN(S(=O)(=O)c3ccc(C)cc3)[C@H]2c2ccccc2Cl)[C@H]2C(=O)N(C)C(=O)[C@H]2C1,-2,nt,6,2,nt
COC(=O)C1CCN(S(=O)(=O)CCNC(=O)c2ccccc2)CC1,-2,nt,5,4,nt
Cc1ccn2c(NC3CCCC3)c(-c3ccncc3)nc2c1,-6,0,nt,-6,nt
O=C(COCC(=O)Nc1cccc(C(F)(F)F)c1)Nc1cccc(C(F)(F)F)c1,-2,-8,3,-3,nt
N#C/C(=N\Nc1cccc([N+](=O)[O-])c1)C(=O)c1ccc(Br)cc1,-1,57*,-34,-4,80*
C=CC(=O)Nc1cccc(Oc2ccnc(Nc3ccc(N4CCN(C)CC4)cc3)n2)c1,1,-3,-24,3,nt
Fc1cccc(Cl)c1CNc1ccc(N2CCCC2)cc1,1,59*,13,-6,58*
O=C(CCCn1c(=S)[nH]c2cc3c(cc2c1=O)OCO3)N1CCN(c2ccccc2)CC1,2,38,-72,-1,nt
O=C(NCC1CCCO1)c1ccccc1NS(=O)(=O)c1cc([N+](=O)[O-])ccc1Cl (centres undefined),-2,8,-18,-26,nt
SMILES,Rin1 Abl inh,ATG4B inh,Neddyl block,SUMO1-SIM PPI,PLA2 counter
COc1cccc(C2C3=C(N=c4s/c(=C\c5cccc(O)c5)c(=O)n42)c2ccccc2CC3)c1OC (centres undefined),3,-7,4,0,nt
O=C(COc1ccccc1/C=C1\SC(=O)NC1=O)Nc1ccccc1,2,10,-5,12,nt
CC(C1SC(=S)NC1=O)C1SC(=S)NC1=O (centres undefined),-5,nt,2,20,nt
O=C(O)/C=C/C(=O)Nc1ccc(C2(c3ccc(NC(=O)/C=C/C(=O)O)cc3)c3ccccc3-c3ccccc32)cc1,-2,55*,1,35,65*
CCOc1ccc(C2=NNC(c3cccs3)=Nc3ccc(OC)cc32)cc1OCC,-2,36,-4,1,nt
O=C(c1cnn(C(=O)COc2ccc(Cl)cc2)c1)c1ccccc1O,-2,56*,37,5,60*
COc1ccc2[nH]c(C(=O)N3CCc4ccccc4C3)c(C)c2c1,0,62*,27,-2,64*
CC1CC(C)CN(C(=O)c2ccc3ccccc3c2)C1 (centres undefined),0,54*,0,-6,50*
Nc1c(C(=O)Nc2ccccc2F)sc2nc(-c3ccco3)ccc12,0,47*,nt,22,3
COc1ccc(N(C(=O)c2ccncc2)S(=O)(=O)c2ccc3c4c(cccc24)C(=O)N3C)cc1,0,0,-7,-17,nt
O=C(NCc1cccc(Cl)c1)c1ccc(CS(=O)Cc2ccc(Cl)cc2)o1 (centres undefined),3,60*,-1,-4,63*
CCN(CC)CCNC(=O)c1ccc(NC(=O)c2cccc(S(=O)(=O)Nc3ccc(C)cc3)c2)cc1,4,-18,6,4,nt
COCCCn1c(SCc2nnc(-c3ccc(OC)c(OC)c3)o2)nc2ccccc2c1=O,-1,7,-7,5,nt
Cc1cc(NC2CCCC2)n2nc(C)c(-c3ccccc3)c2n1,2,-2,nt,4,nt
Cc1c(Cl)c([N+](=O)[O-])nn1CCCC(=O)Nc1ccc(Cl)cc1Cl,2,67*,-17,-13,54*
C#CCOCCOCCOCCNc1nc(N2CCN(C(=O)CCCCCCCCCCNC(=O)Cn3cc(C[C@@H](C)O)nn3)CC2)nc(N2CCN(C(=O)CCCCCCCCCCNC(=O)[C@H](CCCCN)n3cc(CCCC(=O)O)nn3)CC2)n1,6,-10,-1,-1,nt
COc1ccc(CNC(=O)COc2cc3c(c4oc(=O)cc(C)c24)CCC(C)(C)O3)c(OC)c1,1,nt,nt,2,nt
COc1ccc(-n2nc3c(N4CCC(C(=O)N5CCCCCC5)CC4)nnc(C)c3c2C)cc1,3,75*,26,2,79*
Cc1ccc(-c2csc3nc(SCC(=O)Nc4ccc(Cl)c(C(=O)O)c4)[nH]c(=O)c23)cc1,-2,78*,-34,29,78*
COc1cc(C(C(=O)NC2CCCC2)N(C(=O)c2snc(C(N)=O)c2N)c2ccccc2)cc(OC)c1OC (centres undefined),4,-5,38,-2,nt
C=CCN1C(c2ccc(Br)cc2)=CS/C1=C(\C#N)c1nnc(N2CCOCC2)n1-c1ccccc1,2,52*,-14,-10,69*
Cc1cn([C@H]2C[C@H](O)[C@@H](CCC(=O)NCc3cccc4ccccc34)O2)c(=O)[nH]c1=O,5,nt,0,0,nt
COc1cccc(CNC(=O)c2nnn(CC(=O)Nc3ccc4c(c3)OCO4)c2N)c1,0,-7,-7,-5,nt
CCN1CCN(c2nc3c(C)cccn3c(=O)c2/C=C(\C#N)S(=O)(=O)c2ccc(C)cc2)CC1,-5,67*,0,-4,68*

# Bioassay records from PubChem.
